Values joined by “and” are separate entries in the source; they are usually repeats but may differ in a detail not shown here. Identical values can stand only once. For some of these results: Entries with a potency or affinity are not part of this list.
Experiments:
Set-up in all cases: scale not given: direction of the effect not stated beside the values
[1] = target: Protein translocase subunit SecA (Escherichia coli (strain K12)) (UniProt P10408); test: Assay to Identify E. coli SecA ATPase Inhibitors; assay type: functional; details: 30 µM
Chain of Protein translocase subunit SecA (Escherichia coli (strain K12)) (P10408 whole entry): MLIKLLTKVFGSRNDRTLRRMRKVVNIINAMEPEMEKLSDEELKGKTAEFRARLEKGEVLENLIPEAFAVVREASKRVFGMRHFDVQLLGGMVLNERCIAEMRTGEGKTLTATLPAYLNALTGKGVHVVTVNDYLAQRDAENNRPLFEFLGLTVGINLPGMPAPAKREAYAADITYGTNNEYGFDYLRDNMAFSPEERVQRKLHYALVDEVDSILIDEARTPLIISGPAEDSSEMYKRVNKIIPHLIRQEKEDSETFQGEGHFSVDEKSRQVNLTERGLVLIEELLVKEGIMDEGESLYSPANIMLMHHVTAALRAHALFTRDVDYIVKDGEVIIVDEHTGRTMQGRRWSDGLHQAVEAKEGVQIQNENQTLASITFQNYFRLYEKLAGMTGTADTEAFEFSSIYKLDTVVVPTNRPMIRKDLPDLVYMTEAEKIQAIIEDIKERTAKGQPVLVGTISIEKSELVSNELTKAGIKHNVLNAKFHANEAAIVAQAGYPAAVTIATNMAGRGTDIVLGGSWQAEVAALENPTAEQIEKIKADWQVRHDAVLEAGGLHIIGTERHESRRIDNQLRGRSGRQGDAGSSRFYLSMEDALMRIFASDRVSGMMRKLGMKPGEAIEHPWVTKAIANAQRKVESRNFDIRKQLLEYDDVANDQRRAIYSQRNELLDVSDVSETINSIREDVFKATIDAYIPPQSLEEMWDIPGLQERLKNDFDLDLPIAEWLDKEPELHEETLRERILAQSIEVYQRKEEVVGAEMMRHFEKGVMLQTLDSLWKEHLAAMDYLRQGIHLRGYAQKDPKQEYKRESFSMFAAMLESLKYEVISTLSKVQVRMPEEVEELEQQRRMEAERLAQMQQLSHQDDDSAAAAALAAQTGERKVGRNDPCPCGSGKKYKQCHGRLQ

[2] = target: T1, Ubiquitin-activating enzyme e1, putative (Leishmania donovani (strain BPK282A1)) (UniProt E9BSI1); test: Leishmania donovani Ubiquitin Activating Enzyme (LdE1); assay type: functional; details: 30 µM
T1 sequence (whole entry): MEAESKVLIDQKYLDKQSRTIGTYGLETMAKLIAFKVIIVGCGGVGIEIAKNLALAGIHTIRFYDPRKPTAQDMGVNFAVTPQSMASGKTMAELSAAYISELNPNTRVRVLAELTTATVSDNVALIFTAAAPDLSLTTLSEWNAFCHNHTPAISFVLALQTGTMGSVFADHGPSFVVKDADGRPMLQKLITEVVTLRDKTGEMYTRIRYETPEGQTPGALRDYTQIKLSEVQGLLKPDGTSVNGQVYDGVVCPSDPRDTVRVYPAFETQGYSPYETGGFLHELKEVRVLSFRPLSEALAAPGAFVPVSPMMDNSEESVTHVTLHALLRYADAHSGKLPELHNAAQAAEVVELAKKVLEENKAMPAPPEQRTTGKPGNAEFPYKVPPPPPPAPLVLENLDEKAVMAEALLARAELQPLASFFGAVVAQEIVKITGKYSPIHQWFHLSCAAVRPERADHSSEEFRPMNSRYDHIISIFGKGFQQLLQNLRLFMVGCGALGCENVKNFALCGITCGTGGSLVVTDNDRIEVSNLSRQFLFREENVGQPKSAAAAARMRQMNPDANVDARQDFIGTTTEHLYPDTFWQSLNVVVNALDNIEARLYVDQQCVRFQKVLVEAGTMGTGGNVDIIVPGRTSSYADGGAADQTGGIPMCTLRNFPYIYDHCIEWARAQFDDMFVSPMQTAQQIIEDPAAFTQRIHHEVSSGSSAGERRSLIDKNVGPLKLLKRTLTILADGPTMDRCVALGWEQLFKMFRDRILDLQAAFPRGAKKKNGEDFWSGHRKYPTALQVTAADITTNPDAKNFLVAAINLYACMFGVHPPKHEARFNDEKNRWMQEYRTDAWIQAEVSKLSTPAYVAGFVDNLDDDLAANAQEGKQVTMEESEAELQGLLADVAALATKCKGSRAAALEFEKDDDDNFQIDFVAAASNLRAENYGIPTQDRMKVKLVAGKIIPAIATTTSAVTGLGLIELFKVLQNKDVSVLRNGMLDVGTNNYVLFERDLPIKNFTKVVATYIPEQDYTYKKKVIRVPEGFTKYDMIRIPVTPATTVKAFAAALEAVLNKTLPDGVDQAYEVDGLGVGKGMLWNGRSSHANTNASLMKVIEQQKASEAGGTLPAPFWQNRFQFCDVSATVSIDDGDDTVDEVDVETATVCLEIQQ

[3] = target: AMP-activated protein kinase, AMPK (Homo sapiens) (UniProt P54646+O43741+P54619+Q9UGJ0+Q9Y478+Q13131+Q9UGI9); test: AMP-dependent Kinase enzyme assay. An in vitro enzyme assay that detects ADP turnover that is directly proportional to AMPK activity. This uses naive AMPK that is activated during the assay with MK-8722; assay type: functional; details: 30 µM
[4] = target: Sialic acid-binding Ig-like lectin 9 (Homo sapiens) (UniProt Q9Y336); test: Hs-Siglec9 ALPHAscreen SOP 20170721; details: 10 µM
Chain of Sialic acid-binding Ig-like lectin 9 (Homo sapiens) (Q9Y336 whole entry): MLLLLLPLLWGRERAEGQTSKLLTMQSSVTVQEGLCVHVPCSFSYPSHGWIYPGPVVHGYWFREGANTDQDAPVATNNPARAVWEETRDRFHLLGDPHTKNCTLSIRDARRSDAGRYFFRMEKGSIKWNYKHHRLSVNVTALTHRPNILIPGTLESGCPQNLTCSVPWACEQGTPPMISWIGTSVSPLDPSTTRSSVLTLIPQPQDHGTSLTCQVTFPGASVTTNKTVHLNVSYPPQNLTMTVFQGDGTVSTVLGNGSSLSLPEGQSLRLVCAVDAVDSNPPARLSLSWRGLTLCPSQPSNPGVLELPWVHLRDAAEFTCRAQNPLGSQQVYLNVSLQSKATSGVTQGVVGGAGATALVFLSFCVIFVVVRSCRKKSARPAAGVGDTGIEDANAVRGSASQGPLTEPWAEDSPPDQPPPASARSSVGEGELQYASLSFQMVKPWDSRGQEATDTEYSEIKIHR

[5] = tested on: Trypanosoma cruzi; test: Trypanosoma cruzi phosphomannomutase and mannose-1-phosphate guanylyltransferase assay; assay type: functional; details: 10 µM
[6] = target: T2, Arginase-2, mitochondrial (Homo sapiens) (UniProt P78540); test: in vitro enzyme assay to detect the production of urea directly proportional to the activity of Arginase II; assay type: functional; details: 33.3 µM; also: in the data most compounds retested in dose-response had high values
T2 sequence (whole entry): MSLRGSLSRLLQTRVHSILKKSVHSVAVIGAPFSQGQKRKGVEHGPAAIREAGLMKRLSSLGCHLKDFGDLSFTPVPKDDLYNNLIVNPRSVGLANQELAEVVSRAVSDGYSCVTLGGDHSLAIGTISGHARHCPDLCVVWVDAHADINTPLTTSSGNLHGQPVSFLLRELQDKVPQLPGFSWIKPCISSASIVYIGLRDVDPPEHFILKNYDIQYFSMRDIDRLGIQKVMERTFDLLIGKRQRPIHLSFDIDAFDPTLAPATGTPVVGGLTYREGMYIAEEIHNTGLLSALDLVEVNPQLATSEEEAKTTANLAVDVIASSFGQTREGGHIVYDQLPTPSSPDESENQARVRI

[7] = target: T3, Proteasome subunit beta (Trypanosoma cruzi) (UniProt O96673); test: Trypanosoma cruzi proteasome chymotrypsin-like activity (TcProtChymo) assay.; also: in the data most compounds retested in dose-response had high values; assay type: functional; details: 9.37 µM
T3 sequence (whole entry): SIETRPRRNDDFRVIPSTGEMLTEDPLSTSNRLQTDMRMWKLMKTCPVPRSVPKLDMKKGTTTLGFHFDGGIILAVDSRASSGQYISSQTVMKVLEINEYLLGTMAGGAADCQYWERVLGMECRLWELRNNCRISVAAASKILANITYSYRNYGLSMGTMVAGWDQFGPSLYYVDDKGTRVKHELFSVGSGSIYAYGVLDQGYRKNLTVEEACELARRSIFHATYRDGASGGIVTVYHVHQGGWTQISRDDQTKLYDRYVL

[8] = species: Homo sapiens; test: To identify inhibition of the IFN signalling (Jak-Stat) pathway via expression of an eGFP reporter gene under the control of an IFN-stimulated response element (ISRE) containing MxA promoter.; assay type: functional; details: 30 µM
[9] = target: T4, Tyrosyl-tRNA synthetase, putative (Trypanosoma cruzi (strain CL Brener)) (UniProt Q4DSP6); test: Trypanosoma cruzi tyrosyl tRNA synthetase (TcYRS) _High Tyrosine SOP; assay type: functional; details: 30 µM; also: in the data most compounds retested in dose-response had high values
T4 sequence (whole entry): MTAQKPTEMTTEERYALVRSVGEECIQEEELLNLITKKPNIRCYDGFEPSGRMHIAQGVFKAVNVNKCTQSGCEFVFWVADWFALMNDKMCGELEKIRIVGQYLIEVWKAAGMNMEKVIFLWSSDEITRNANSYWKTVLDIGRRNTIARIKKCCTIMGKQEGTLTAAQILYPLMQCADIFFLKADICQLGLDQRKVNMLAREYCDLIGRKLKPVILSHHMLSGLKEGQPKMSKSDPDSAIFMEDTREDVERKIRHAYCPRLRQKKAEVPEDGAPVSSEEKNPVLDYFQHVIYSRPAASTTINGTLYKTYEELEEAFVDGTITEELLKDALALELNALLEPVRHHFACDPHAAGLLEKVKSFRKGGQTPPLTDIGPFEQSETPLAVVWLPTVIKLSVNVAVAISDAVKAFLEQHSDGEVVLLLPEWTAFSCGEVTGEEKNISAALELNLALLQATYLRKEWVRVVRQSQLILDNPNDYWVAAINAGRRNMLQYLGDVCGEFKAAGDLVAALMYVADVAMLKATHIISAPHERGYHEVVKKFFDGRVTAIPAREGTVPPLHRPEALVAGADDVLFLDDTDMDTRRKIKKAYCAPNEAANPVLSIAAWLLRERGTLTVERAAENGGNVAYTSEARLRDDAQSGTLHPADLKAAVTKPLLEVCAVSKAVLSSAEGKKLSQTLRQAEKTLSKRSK

[10] = target: T4, Tyrosyl-tRNA synthetase, putative (Trypanosoma cruzi (strain CL Brener)); test: Trypanosoma cruzi tyrosyl tRNA synthetase (TcYRS) SOP; assay type: functional; details: 30 µM
[11] = target: Chromo domain-containing protein 1 (Saccharomyces cerevisiae (strain ATCC 204508 / S288c) (Baker's yeast)) (UniProt P32657); test: ScCHD-1 Enzyme Inhibition Assay; assay type: functional; details: 30 µM; also: in the data most compounds retested in dose-response had high values
Chain of Chromo domain-containing protein 1 (Saccharomyces cerevisiae (strain ATCC 204508 / S288c) (Baker's yeast)) (P32657 whole entry, the tested form may be a part): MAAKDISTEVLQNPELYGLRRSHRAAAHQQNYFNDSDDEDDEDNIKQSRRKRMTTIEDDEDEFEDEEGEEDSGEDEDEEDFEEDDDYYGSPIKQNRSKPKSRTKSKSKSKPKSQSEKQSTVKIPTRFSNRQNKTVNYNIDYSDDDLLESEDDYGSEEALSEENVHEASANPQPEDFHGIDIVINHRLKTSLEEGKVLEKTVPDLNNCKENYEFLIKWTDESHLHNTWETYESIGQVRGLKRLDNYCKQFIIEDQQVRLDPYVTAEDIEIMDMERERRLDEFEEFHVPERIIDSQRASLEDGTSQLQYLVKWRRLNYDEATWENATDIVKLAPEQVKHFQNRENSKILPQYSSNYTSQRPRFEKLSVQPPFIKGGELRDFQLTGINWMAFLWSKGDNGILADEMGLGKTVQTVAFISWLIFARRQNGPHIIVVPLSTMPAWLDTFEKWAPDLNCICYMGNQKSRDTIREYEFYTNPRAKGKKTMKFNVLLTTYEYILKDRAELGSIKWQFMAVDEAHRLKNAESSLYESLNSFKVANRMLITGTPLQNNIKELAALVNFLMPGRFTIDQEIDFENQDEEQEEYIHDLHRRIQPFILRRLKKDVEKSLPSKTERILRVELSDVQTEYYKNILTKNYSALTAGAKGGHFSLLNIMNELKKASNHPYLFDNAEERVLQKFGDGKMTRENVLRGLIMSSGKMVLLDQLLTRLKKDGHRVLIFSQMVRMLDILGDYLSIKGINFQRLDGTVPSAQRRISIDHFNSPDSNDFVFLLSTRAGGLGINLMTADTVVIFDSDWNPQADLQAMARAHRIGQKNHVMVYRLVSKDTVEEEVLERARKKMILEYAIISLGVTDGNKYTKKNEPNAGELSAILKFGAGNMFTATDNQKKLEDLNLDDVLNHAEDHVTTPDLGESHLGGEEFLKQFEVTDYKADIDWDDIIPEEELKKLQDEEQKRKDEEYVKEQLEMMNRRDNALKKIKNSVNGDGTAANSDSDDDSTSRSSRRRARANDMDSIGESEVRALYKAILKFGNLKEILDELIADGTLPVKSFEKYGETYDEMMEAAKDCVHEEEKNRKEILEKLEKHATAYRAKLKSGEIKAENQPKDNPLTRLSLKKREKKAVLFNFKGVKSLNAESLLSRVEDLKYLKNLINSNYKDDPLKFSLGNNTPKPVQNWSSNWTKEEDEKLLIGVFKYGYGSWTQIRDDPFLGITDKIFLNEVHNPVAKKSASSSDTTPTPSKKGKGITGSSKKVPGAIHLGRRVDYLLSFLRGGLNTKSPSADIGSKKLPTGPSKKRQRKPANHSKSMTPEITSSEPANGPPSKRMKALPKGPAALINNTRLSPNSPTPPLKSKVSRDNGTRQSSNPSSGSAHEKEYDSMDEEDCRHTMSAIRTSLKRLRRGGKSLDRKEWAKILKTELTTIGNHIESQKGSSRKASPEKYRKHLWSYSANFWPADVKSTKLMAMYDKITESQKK

[12] = tested on: N/A; test: Trypanosoma cruzi proteasome luciferase counter-screen; assay type: functional; details: 9.37 µM

Row | SMILES | Percent Effect [1] | Percent Effect [2] | Percent Effect [3] | Percent Effect [4] | Percent Effect [5] | Percent Effect [6] | Percent Effect [7] | Percent Effect [8] | Percent Effect [9] | Percent Effect [10] | Percent Effect [11] | Percent Effect [12]
1 | CC(C)N1CCOCC2(CN(Cc3ccco3)CCO2)C1 (stereo not drawn) | -0.00842% | -5.48% | 2.81% | 4.65% | -2.58% | 2.4% | 13.8% | 3.21% | 2.08% | 8.64% | 0.188% | –
2 | CN(C)C(=O)[C@H]1C[C@@H]2CN(S(=O)(=O)Cc3ccccc3)C[C@H]1O2 | -2.48% | 13.3% | 5.4% | -3.98% | -1.38% | 3.96% | 7.49% | -3.98% | 5.32% | 11.5% | -6.01% | –
3 | Cc1noc(C)c1CNCC1CCN(CC(O)c2ccccc2)CC1 (stereo not drawn) | -1.37% | 11.4% | -4.26% | 6.03% | -1.54% | -1.5% | 9.09% | -17.5% | 4.17% | 17.7% | -18% | –
4 | CCC1=N[C@@]2(CC[C@@H]3CN(Cc4ccc(Cl)cc4)C[C@@H]32)C(=O)N1C | -4.15% | 2.7% | 3.53% | 4.31% | -0.0978% | -13.1% | 16.4% | 14.7% | 0% | 2.56% | 2.84% | –
5 | CCOC(=O)c1sc2ccsc2c1CNC(=O)CC | -4.75% | 16.2% | -8.58% | 18.5% | 7.15% | -0.185% | 1.44% | 19% | 4.95% | 13.4% | 38.4% | –
6 | O=C(CC1CN(Cc2ccccc2)CCO1)Nc1ccccc1F (stereo not drawn) | -4.53% | 21.6% | -4.08% | 3.88% | 2.15% | 4.17% | 64.1% and 65% and 65.1% | 4.52% | 8.91% | 15.8% | -1.97% | 32.6% and 32.9%
7 | CCOc1cccc(C(C)NCc2ccc(OC)c(OC)c2OC)c1 (stereo not drawn) | -3% | 16% | -4.66% | 15.5% | 8.08% | 4.69% | 11.2% | 43.6% | 7.1% | 21% | -6.92% | –
8 | Cc1ccc(CN(C)C(=O)CN2CC(n3cccn3)C2)o1 | -6.67% | 2.63% | 17.5% | -1.07% | -1.46% | -4.73% | 23.1% and 34.2% and 27.3% | 22.7% | -2.13% | -2.6% | -1.83% | 20.4% and 19.7%
9 | CCc1noc(C)c1C(=O)N(C)Cc1ncc(C)c(OC)c1C | -5.87% | 10.4% | 5.05% | -5.08% | 6.76% | 2.32% | 7.36% | 7.84% | 8.57% | 18.8% | -14.6% | –
10 | O=C(c1cccs1)N1CCC(O)(CN2CCc3ccccc3C2)C1 (stereo not drawn) | -1.45% | 4.05% | 0.49% | 2.19% | -4.74% | 5.34% | 11.7% | 7.61% | 2.15% | 3.9% | -12.6% | –
11 | Cc1cc(C)n(C2CCCN(C(=O)C3=NN(C)C(=O)CC3)C2)n1 (stereo not drawn) | -0.53% | 18.9% | -18.2% | -2.77% | 5% | -12.8% | 11.9% | 23.2% | 8.37% | 25.9% | -9.84% | –
12 | Cc1ccc(S(=O)(=O)Nc2ccc(-n3cccc3C(=O)O)c(C)c2)s1 | -4.28% | 5.26% | 12.2% | 2.35% | -5.55% | 9.47% | 29.7% and 25.9% and 32.3% | -7.51% | -9.57% | -15.6% | 4.9% | 14.7% and 12.8%
13 | COc1cc(CN(C)C(=O)NCCC2CCCO2)ccc1SC (stereo not drawn) | -3% | 8.11% | -5.1% | 2.6% | 0.781% | 0.833% | 10.1% | -25.6% | -13.9% | 3.66% | -5.8% | –
14 | Cc1cc(C)n(C2CN(CC(=O)NC3CCOCC3)C2)n1 | -6.74% | 6.33% | 6.98% | 1.96% | -1.33% | -1.94% | 9.26% | 10.4% | 8.33% | 15.2% | -15% | –
15 | O=C(C1CCN(c2snc3ccccc23)CC1)N1CCCCCC1 | 1.1% | 24.1% | 2.83% | -3.46% | -0.923% | -4.52% | 13.7% | 59.6% | 5.21% | 7.59% | -21.3% | –
16 | O=C(c1ccno1)N1CC[C@@H]2O[C@@H](COCCN3CCCC3)CC[C@@H]21 | -3.63% | 10.8% | 1.12% | -3.29% | 1.66% | -1.59% | 21.2% | -0.519% | 5.41% | 15.4% | -2.39% | –
17 | COc1cccc(OCC(=O)NS(=O)(=O)c2ccc(C)s2)c1 | -3.05% | 15.2% | -2.9% | -5.56% | 5.19% | 5.32% | 10.4% | 15.6% | 2.46% | 16.5% | -4.35% | –
18 | CCC1=N[C@@]2(CC[C@@H]3CN(CC4CC4)C[C@@H]32)C(=O)N1C | -4.94% | 10.8% | 1.5% | 0.724% | -1.86% | 0.319% | 19.2% | -28.1% | 0% | 15.4% | -3.77% | –
19 | Cc1ccc(NC(=O)NC(C)c2nc[nH]n2)s1 (stereo not drawn) | -7.16% | 5.41% | 1.69% | 19.6% | -0.293% | 2.23% | 9.7% | -8.4% | 6.45% | 13.6% | -2.14% | –
20 | CCN(CC1CCOC1)C(=O)c1cccnc1N1CCOCC1 (stereo not drawn) | -2.22% | 5.26% | -1.45% | 12.7% | 6.07% | -1.8% | -1.95% | -1.93% | 4.43% | 6.17% | 2.96% | –
